Experimental data published in PubChem BioAssay AID430 (Sanford-Burnham Center for Chemical Genomics, 2006).
The whole screen tested about 63,000 compounds, of which about 1,100 (1.7%) were called active. Shown is part of a subset that was picked to be rich in actives. Measured potencies and affinities stand elsewhere. A number with no mark means an inactive call. Rule as the data show it: active = cytotoxicity above about 50%; inactive = the rest.

experiment: cytotoxicity in HPDE-C7 cells, cell-based, fluorescence, HTS (AID 430); conditions: HPDE-C7 pancreatic duct cells viability, at 10 µM, active compounds read high;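 also: cells exposed to compound for 48 hours before viability readout; 0% = vehicle and 100% = reference cytotoxic drug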

| Compound | cytotoxicity |
| --- | --- |
| CCNC(=O)c1cc2c(=O)n3cccc(C)c3nc2n(CCc2ccccc2)c1=N | 61.3% (active) |
| CNc1oc(Cc2cccc3ccccc23)nc1C#N | 3.8% |
| NC1=NC2(CCCCC2)n2c(nc3ccccc32)N1 | 11.9% |
| COc1ccc(-n2nnnc2S(=O)(=O)CC(=O)N2CCCCC2)cc1 | 76.4% (active) |
| O=C(O)c1ccc(OCc2occc2C(=O)O)cc1 | -2.7% |
| FC(F)(F)c1cc(-c2ccco2)nc(-n2cnc3ccccc32)n1 | 0% |
| COc1ccc(OC)c(N/C(=N\c2nc(C)cc(C)n2)NC(=O)c2ccco2)c1 | -5.6% |
| O=C(Nc1cccnc1)c1cc2nc(C3CC3)cc(C(F)(F)F)n2n1 | -15.8% |
| CCCSc1nnc(NC(=O)c2sc3nc(-c4cccs4)ccc3c2N)s1 | 41.2% |
| COc1ccc(-c2nc(SCC(=O)NCc3ccco3)c(-c3ccccc3)[nH]2)cc1OC | -5.2% |
| CCCC(=O)Nc1ccccc1-c1nnn(CC(=O)Nc2ccc(OC)cc2)n1 | -30.9% |
| COc1ccccc1NC(=O)C1(C)Cc2ccccc2C(=O)O1 (stereo not drawn) | 10.1% |
| Cc1cccc(OCCc2nnc(N)s2)c1C | -15.8% |
| CSC1=C(C#N)C2(CCCC2)C(C#N)=C(N)N1 | 22.6% |
| O=C(C1=C(O)C(=O)N(CCN2CCOCC2)C1c1cccs1)c1cc2ccccc2o1 (stereo not drawn) | -34.2% |
| COc1ccc(C(C#N)Nc2ccccc2OC)cc1 (stereo not drawn) | -4.6% |
| CCN1CCCC1CN(Cc1cc2cc(C)cc(C)c2[nH]c1=O)C(=O)Nc1ccccc1OC (stereo not drawn) | 15.1% |
| COc1ccc(-c2cc(C(F)(F)F)nc(N3CCCCC3)n2)cc1OC | -20.9% |
| C[C@]12CC[C@@H]3c4ccc(O)cc4CC[C@H]3[C@@H]1CC[C@@H]2OC(=O)CCC(=O)O | 4.5% |
| Cc1cc(C)cc(OCc2nnc(SCC(=O)c3ccc(Br)cc3)o2)c1 | -22.5% |
| O=C(Nc1ccccc1N1CCCC1)c1ccc(Br)o1 | 1.2% |
| CC(=O)Nc1cccc(NC(=O)CSc2ncc(-c3ccc(Cl)cc3)n2Cc2ccco2)c1 | 64% (active) |
| CC(C)(C)c1ccccc1OCC(=O)NCCC(=O)O | -12.2% |
| Cc1c(N=Cc2cc3c(cc2Cl)OCO3)c(=O)n(-c2ccccc2)n1C | -3.1% |
| Cc1cccc(N2CCN(C(=O)c3ccncc3)CC2C)c1 (stereo not drawn) | -2.2% |

| Compound | cytotoxicity |
| --- | --- |
| N#Cc1c(N2CCCC2)nc(N)c2c(N)nc(N3CCCC3)cc12 | 1.9% |
| COc1ccc(OC)c(NC(=O)C2=C(C)Nc3ncnn3C2c2cccs2)c1 (stereo not drawn) | 4.9% |
| CC(C)OC(=O)c1c(NC(=O)c2cccs2)sc2c1CCCC2 | 9.8% |
| CCN(CC)CCNC(=O)Cn1nc(Cc2ccccc2)c2ccccc2c1=O | -4.7% |
| COc1ccc(N2CCN(c3ncnc4c3cnn4-c3ccc(C)cc3C)CC2)cc1 | 0.4% |
| COc1ccc(-n2c(Cc3cccn3C)nnc2SCC(=O)Nc2nccs2)cc1 | 5.7% |
| O=C(c1cccc(Cl)c1)N1CCN(c2ccccn2)CC1 | -14.9% |
| CCOc1ccc(CCNC(=O)C2CCN(c3nn4c(=O)cc(C)nc4s3)CC2)cc1OCC | -6.6% |
| COc1ccc2cc3cc(C(=O)Nc4ccc5c(c4)OCCO5)oc3nc2c1 | 2% |
| CC(C)Nc1nc(-c2ccccc2)nc(-n2ccnc2)n1 | 58.3% (active) |
| O=C(COc1ccccc1)N1CCN(C(=O)c2cccc(F)c2)CC1 | -40.5% |
| COC(=O)c1ccsc1NC(=O)c1ccc(Cl)s1 | -0.2% |
| CCCn1c(NC(=O)c2ccccc2)nc2ccccc21 | -20.2% |
| Cc1cc2n(n1)C(c1ccccc1Cl)Nc1ccccc1-2 (stereo not drawn) | 9.5% |
| COc1cccc(NC(=O)c2ccccc2-c2nc(-c3cccc(C)c3)no2)c1 | 24.8% |
| Cc1cc2nc(NC3=NCN(Cc4ccc5c(c4)OCO5)CN3)nc(C)c2cc1C | 93.4% (active) |
| COc1ccccc1-c1cc(C(F)(F)F)nc(S(=O)(=O)CCCC(=O)N2CCCCC2C)n1 (stereo not drawn) | 88.8% (active) |
| CCn1c(C)c(C(C)=O)c(N2CCCCC2)nc1=S | -8.3% |
| Cc1cccc(CN2CCN(c3ccccn3)CC2)c1 | -18.2% |
| Brc1ccc(C2=Nn3c(nnc3-c3n[nH]c4c3CCC4)SC2)cc1 | 61.4% (active) |
| CCCC(=O)Nc1cccc2c1CCCC2 | 2.9% |
| COC(=O)c1c(NC(=O)CN2CCCC(C)C2)c2c(C)cccc2n1C (stereo not drawn) | -3.9% |
| Cc1ccccc1NC(=O)c1nc[nH]c1C(=O)NCc1ccccc1 | -22.2% |
| CC1(C)OC(=O)C(=CNc2cccc(C(=O)O)c2)C(=O)O1 | -20.6% |
| COc1ccc(-c2nsc3c(N4CCCC4)ncnc23)cc1 | 7.9% |

| Compound | cytotoxicity |
| --- | --- |
| COC(=O)c1ccc(/C(O)=C(\C#N)c2nc3ccccc3s2)cc1 | 58.4% (active) |
| CCOc1cc(C(=O)NCCOC)ccc1OC | -6.6% |
| COc1ccc(-c2nnc3sc(-c4c(OC)cccc4OC)nn23)cc1 | 10.9% |
| CCCCN(C(=O)NC(=O)Nc1c(C)cc(C)cc1C)S(C)(=O)=O | 4.6% |
| CSc1nc(-c2ccco2)cc(-c2ccccc2)c1C#N | -2.3% |
| Cc1cc(C)nc(SC2=CS(=O)(=O)c3ccccc32)n1 | 4.3% |
| COc1cccc(C2(O)CCN(C(=O)C3CCC3)CC2)c1 | -6.9% |
| CCCCCCSC1=C(C#N)C(c2ccc(C)o2)CC(=O)N1 (stereo not drawn) | -8% |
| Oc1ccc(CNc2ccccc2)c2cccnc12 | 34.7% |
| COc1ccc(Cl)cc1C(=O)N1CCN=C1SC | -11.2% |
| Cn1c(-c2ccc3c(c2)OCO3)cnc1NCc1ccccc1 | -1.6% |
| COc1cccc2sc(NC(=O)c3ccc(S(=O)(=O)N4CCOCC4)cc3)nc12 | 2.8% |
| CCn1cc(C(=O)NC2CCCCCC2)c2cc(OC)c(OC)cc2c1=O | -1.3% |
| c1ccc2[nH]c(CN3CCN(c4ncnc5c4oc4ccccc45)CC3)nc2c1 | -2.8% |
| COc1ccc(C(=O)CSc2nnc(-c3ccco3)n2C)cc1 | -10.7% |
| O=C(CCN1CCN(c2ccccc2F)CC1)Nc1ccccc1F | -8.5% |
| CCOC(=O)Cc1csc(NC(=O)c2cccc(N3C(=O)CCC3=O)c2)n1 | -14.9% |
| CCCn1c(C)cc(=O)c2cc(NC(=O)c3ccccn3)ccc21 | 16.1% |
| O=C(CCCSc1nc2ccccc2s1)NCc1ccco1 | -2.9% |
| COc1cc2c(cc1OC)C(c1cc(OC)c(OC)c(OC)c1)NCC2 (stereo not drawn) | 4.6% |
| CC(=O)Oc1ccc(N2C(=O)C3C(C2=O)C2(C)C=CC3(C)O2)cc1 (stereo not drawn) | -4% |
| N#Cc1nc(Cc2cccc3ccccc23)oc1NCc1ccco1 | 58.4% (active) |
| Cc1nnc(SCC(=O)Nc2cc(C(F)(F)F)ccc2N2CCOCC2)o1 | 12.9% |
| COc1cc(S(=O)(=O)Nc2cccnc2)ccc1F | -3.6% |
| COc1ccc(-c2cc(-c3cc(F)ccc3O)[nH]n2)cc1OC | 8.9% |

| Compound | cytotoxicity |
| --- | --- |
| CCOCCN1CCN(c2c(C)c(C)nc3cc(-c4cc(OC)cc(OC)c4)nn23)CC1 | 21.4% |
| NC(=O)c1ccsc1NC(=O)COC(=O)c1ccccc1NCc1ccco1 | 0.6% |
| CCOC(=O)c1[nH]c2ccc(OCC)cc2c1NC(=O)CN1CCN(c2ccccc2)CC1 | 4.4% |
| CCC(C)(NC(=O)c1ccc(=O)[nH]c1)C(=O)NC1CCCC1 (stereo not drawn) | -7% |
| CC1CCCCC1NC(=O)CSc1nnc(COc2ccccc2Cl)o1 (stereo not drawn) | -6.2% |
| COc1ccc2nc(SCC(=O)NC(C)C)[nH]c2c1 | -13.4% |
| CCOC(=O)N1CCC(N2CCN(S(=O)(=O)c3ccc(NC(C)=O)cc3)CC2)CC1 | -12.8% |
| Cc1nc(Nc2ccc(F)cc2)[nH]c(=O)c1CCC(C)C | 62.1% (active) |
| COc1cccc(OCC(O)CN2CCC(C)CC2)c1 (stereo not drawn) | 0.1% |
| Cc1ccc(Nc2nc(N3CCOCC3)nc(N3CCOCC3)n2)cc1 | 8.7% |
| CN1CCN(c2nc(N3CCN(CCO)CC3)nc3ccccc23)CC1 | -2.1% |
| Cc1ccc(S(=O)(=O)N2CCOCC2)cc1C(=O)O | -13.5% |
| CCOC(=O)COC(=O)c1ccc(O)cc1 | -3.6% |
| CS(=O)(=O)c1ccc2nc(NC(=O)c3cccs3)sc2c1 | -8.3% |
| O=C(CSc1nnnn1Cc1ccccc1)N1CCN(c2ccccc2)CC1 | 7.7% |
| CCOc1cc(NC(=O)c2ccco2)c(OCC)cc1NC(=O)c1cc(OC)c(OC)c(OC)c1 | 14.4% |
| O=C1c2ccccc2-c2onc3ccc(NCc4ccco4)c1c23 | 62.1% (active) |
| CCOc1ccc(N2C(=O)c3ccc(C(=O)OCc4c(C)noc4C)cc3C2=O)cc1 | -3.6% |
| O=C(Nc1ccc(N2CCN(c3ccc(O)cc3)CC2)cc1)Oc1ccccc1 | 50.7% (active) |
| COc1cccc(CNC(=O)C2CCN(S(=O)(=O)N3CCCC3)CC2)c1 | -7.2% |
| CCOC(=O)c1ccc(NC(=O)c2cccc(S(=O)(=O)N3CCOCC3)c2)cc1 | 20.1% |
| CCN(CC)CCCNC(=O)C1CCN(C(=O)c2cc3sccc3n2Cc2ccc(F)cc2)CC1 | 20.7% |
| Cc1ccc(-c2cc(C(=O)N3CCN(c4ncccn4)CC3)c3ccccc3n2)cc1 | 57.3% (active) |
